# Rows were chosen to be rich in hits. Some 11% of all compounds tested hit in one or more screens of this group.
# HTT aggregate = qHTS Multiplex Assay to Identify Dual Action Probes in a Cell Model of Huntington: Aggregate Formation (GFP) | Potency, µM (top dose mostly 46.1 µM), hits mostly inhibitors | 1.1% of 220,000 active | PC12 HttQ103-GFP aggregates, Acumen cytometry, 40 h; note: nearly all actives have a fitted effect of over 60% in size
#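 Read-out: GFP aggregate count by laser scanning cytometer (488 nm excitation, 500-530 nm emission, 1–25 µm objects >6 SD above background). Cells: PC12, inducible HTTex1-Q103-GFP, 100 nM tebufenozide; compounds titrated.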
# HPGD block = qHTS Assay for Inhibitors of HPGD (15-Hydroxyprostaglandin Dehydrogenase). 15-hydroxyprostaglandin dehydrogenase [NAD(+)] (Homo sapiens), P15428. purified HPGD, NADH fluorescence kinetic, PGE2 substrate. Potency, µM, most hits filed as inhibitors. 4.3% of 150,000 active; active = well fitted inhibition curve with a large enough effect, not every such curve was filed as active; inconclusive = small, poorly fitted or top-dose-only effect, or another doubt; inactive = no such curve, though single readings can be large or run the other way
#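 NADH formation kinetics: reaction with 30 uM PGE2 and 1 mM NAD+ (final), 20 nM enzyme, Tris-HCl pH 8 with Tween 20, after 15 min compound preincubation at room temperature. Fluorescence change, last versus first of five reads.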
# HTT cytoprotect = qHTS Multiplex Assay to Identify Dual Action Probes in a Cell Model of Huntington: Cytoprotection (ATP); AID 1471, 2008; Potency, µM (top dose mostly 56.4 µM), hits mostly activators; PC12 HTT-Q103 induced, cytoprotection, ATP luminescence, 40 h; 0.14% of 230,000 active; note: nearly all actives have a fitted effect of over 45% in size
#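 PC12 cells with ecdysone-inducible HTT exon 1 Q103-GFP, induced with 100 nM tebufenozide and co-treated with library compounds in a dose series (1536-well, 1500 cells/well). Cytoprotection read as ATP content by ATPlite luminescence.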
# ALDH1A1 block = qHTS Assay for Inhibitors of Aldehyde Dehydrogenase 1 (ALDH1A1); Aldehyde dehydrogenase 1A1 (Homo sapiens), P00352; Purified ALDH1A1, NADH fluorescence, propionaldehyde substrate; Potency, µM (series often up to 75.3 µM), hits mostly inhibitors; 7.3% of 220,000 active; active = well fitted inhibition curve with a large enough effect, not every such curve was filed as active; inconclusive = small, poorly fitted or top-dose-only effect, or another doubt; inactive = no such curve, though single readings can be large or run the other way
# PNC assembly inh = High Content Assay for Compounds that inhibit the Assembly of the Perinucleolar Compartment; PC3M PTB-GFP, PNC prevalence imaging, 16 h; hits give low values; activity change (PNC), negative = inhibition, % at 10 µM; 3.1% of 140,000 active; AID 2417, 2010;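 active = readout at or below -70, meaning at least 70% loss of cells showing the perinucleolar compartment, a nuclear body marking cancer cells; inconclusive = readout between -30 and a set limit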
#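 Compounds are pinned in duplicate onto adhered PC3M cells stably expressing GFP-tagged PTB and incubated 16 h at 37 C. Cells are then fixed, nuclei stained with Hoechst, and PNC-positive cells counted.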
# CBFb-RUNX1 inh = qHTS Assay for Compounds Blocking the Interaction Between CBF-beta and RUNX1 for the Treatment of Acute Myeloid Leukemia; Runt-related transcription factor 1 (Homo sapiens) + Core-binding factor subunit beta …; 230,000 tested, under 10 active; AlphaScreen CBFb-His/RUNX1-biotin binding, biochemical; Potency, µM (series often up to 59.8 µM), usual class: inhibitors; AID 1477, 2009
# Target sequence (Q01196 whole entry, looked up): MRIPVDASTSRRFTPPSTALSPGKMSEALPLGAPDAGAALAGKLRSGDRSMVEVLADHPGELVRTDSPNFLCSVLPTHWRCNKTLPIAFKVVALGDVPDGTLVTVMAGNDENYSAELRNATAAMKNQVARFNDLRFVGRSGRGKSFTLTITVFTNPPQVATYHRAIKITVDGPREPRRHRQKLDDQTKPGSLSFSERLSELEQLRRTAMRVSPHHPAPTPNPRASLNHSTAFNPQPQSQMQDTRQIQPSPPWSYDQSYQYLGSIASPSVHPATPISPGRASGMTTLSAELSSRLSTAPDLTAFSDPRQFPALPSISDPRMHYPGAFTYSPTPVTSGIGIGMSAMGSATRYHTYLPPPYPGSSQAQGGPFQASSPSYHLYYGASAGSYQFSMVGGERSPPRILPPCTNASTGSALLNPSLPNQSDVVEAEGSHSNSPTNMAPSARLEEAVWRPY
# Target sequence (Q13951 whole entry, looked up): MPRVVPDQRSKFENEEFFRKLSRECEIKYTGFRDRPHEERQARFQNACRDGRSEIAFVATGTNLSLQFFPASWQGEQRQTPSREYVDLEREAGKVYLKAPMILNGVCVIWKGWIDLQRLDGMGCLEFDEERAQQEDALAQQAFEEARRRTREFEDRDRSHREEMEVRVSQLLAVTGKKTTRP
#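 CBFb-His/RUNX1-biotin, 30 nM each, preincubated 20 min RT; compound 15 min RT; Ni + streptavidin beads 50 ng each, 90 min RT; AlphaScreen read.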
# Hits are given with their value; - = inactive; ? = inconclusive; . = no result given; ! = a repeat was not active; [ ] = dose if it differs, or a comment. Unless noted, calls come from the whole dose curve; as a rule, active = well fitted curve in the direction sought with a large enough effect; inconclusive = small, poorly fitted or top-dose-only effect, or another doubt; inactive = no such curve, though single readings can be large; an effect the other way counts as inactive or inconclusive.
SMILES,HTT aggregate,HPGD block,HTT cytoprotect,ALDH1A1 block,PNC assembly inh,CBFb-RUNX1 inh
O=C(Nc1ccc2c(c1)OCO2)c1cc2n(n1)C(C(F)(F)F)CC(c1ccccc1)N2 (centres undefined),-,-,-,-,-,-
COc1ccc(NS(=O)(=O)c2ccc(N/N=C/c3ccc(N4CCOCC4)cc3)c([N+](=O)[O-])c2)cc1,2µM,-,.,-,-,-
COc1ccc(CN2CCN(C(=O)C3CC(=O)N(C4CCCCCC4)C3)CC2)c(OC)c1OC (centres undefined),-,-,-,20µM,-,-
COc1ccc(-c2c(NC(=O)c3ccco3)n(-c3ccccc3)nc(C)c2=O)cc1,-[9.22 µM],.,-[10 µM],.,.,-
Cn1c(Cn2c(=O)sc3ccccc32)nnc1SCC(=O)NCc1ccc2c(c1)OCO2,-,-,-[10 µM],-,?,-
COc1ncc2ncc(=O)n(C3CC3)c2n1,.,.,-,?,.,.
O=C1OC(c2ccc(F)cc2)=C/C1=C\c1ccc([N+](=O)[O-])o1,-,.,-,20µM,.,?
CC(=O)OC[C@@H]1O[C@@H](O/N=C2/C[C@@H](O)[C@@H](O)[C@@H]3[C@@H]4C(=O)N(C5CCCCC5)C(=O)[C@H]4CC[C@H]23)[C@H](OC(C)=O)[C@H](OC(C)=O)[C@@H]1OC(C)=O,.,.,-[10 µM],-[13.5 µM],.,-[13.1 µM]
N#Cc1cccc(-c2nc(NCc3ccccc3)c3ccccc3n2)c1,.,.,-,?,.,.
COc1ccc(-c2coc3ccc(OC4OC(COC(C)=O)C(OC(C)=O)C(OC(C)=O)C4OC(C)=O)c(OC(C)=O)c3c2=O)cc1 (centres undefined),.,-,-[1.9 µM],-,.,-
CN(C)c1ccc(C(=C2C=CC(=[N+](C)C)C=C2)c2ccccc2)cc1,?,?,-[10 µM],8.9µM!,.,?
CCOCC(=O)Nc1nc2ccc(OC)cc2s1,-,-,-[10 µM],18µM,-,-
CCC(=O)Nc1cc(C(C)C)c(O)cc1C,-,-,-[0.074 µM],-,-,-
Oc1ccccc1-c1cc(-c2ccccc2Cl)[nH]n1,-,14.1µM,-,-,-,-
COc1cc(C=O)c(Br)cc1OCC(=O)NCCc1ccccc1,-,.,-,-,.,-
O=C(CNc1ccc(Br)cc1)c1ccc(O)cc1,-,.,-,11µM,.,-
S=c1[nH]nc(-c2cccnc2)n1Cc1ccccc1,-,-,-[0.074 µM],14.1µM,-,-
COc1ccc(S(=O)(=O)Nc2ccc(S(=O)(=O)N3CCOCC3)cc2)cc1,-,-,-,4.5µM,-,-
COc1ccc(-n2c(N)c(C(=O)NCc3cccnc3)sc2=S)cc1,-,-,-,-,-,-
CC(C)C[C@@H](CC(=O)N[C@H](CC(=O)N[C@@H]1CCCC[C@H]1C(=O)N[C@H](CC(=O)N[C@@H](CCC(=O)O)CC(=O)O)Cc1c[nH]c2ccccc12)C(C)C)NC(=O)[C@@H]1CCCC[C@H]1N,.,-,-,-,.,-
CCCC(=O)NCc1cc(-c2nn(C)c(=O)c3ccccc23)ccc1C,-,17.8µM,-,-,-,-
O=C(N/N=C/c1ccc(Cl)cc1)c1sccc1OCc1ccc(F)cc1,-,-,-[10 µM],-,-119.2,-
Cc1ccc(S(=O)(=O)N2CCN(C(=O)CSc3nc(N)cc(=O)[nH]3)CC2)c(C)c1,-,.,-,-,.,?
C/C(CCc1oc2ccc(Br)cc2c1-c1ccc(C)o1)=N/O,-,20µM,.,?,-,-
CC(C)CNc1nc2ncnc(N)c2[nH]1,.,-,-[10 µM],-[13.5 µM],.,.
N=C1C(c2nc3ccccc3[nH]2)=C(O)CN1c1ccccc1,-[9.22 µM],-,-,-,-,-
Cc1ccccc1N1CCN(S(=O)(=O)CC23CCC(CC2NC(=O)C(N)CCS(C)(=O)=O)C3(C)C)CC1 (centres undefined),.,.,.,.,.,-
O=P(c1ccccc1)(c1ccccc1)c1nc(-c2ccccc2)oc1NCc1ccccc1,11µM,.,-,?,.,-

# Assay outcomes from PubChem BioAssay.
